Here are results for 28 compounds from ChEMBL document CHEMBL1157539, “Thousands of chemical starting points for antimalarial lead identification” (Nature, 2010).

The structures appear in SMILES notation.

Type in all cases: functional
Test [1] concerns Plasmodium falciparum. Put plainly: GSK_TCMDC: Inhibition of Plasmodium falciparum 3D7 in whole red blood cells, using parasite LDH activity as an index of growth. Test compounds present at 2uM.
For test [2], the system named is Plasmodium falciparum. The test can be described thus: GSK_TCMDC: Inhibition of Plasmodium falciparum Dd2 in whole red blood cells, using parasite LDH activity as an index of growth. Test compounds present at 2uM.
The subject of another test is HepG2. The test can be described thus: GSK_TCMDC: Percent inhibition of human HepG2 cell line. Test compounds present at 10uM.

What is called Inhibition is the percentage by which the read-out fell short of the control. For `COc1ccc2nccc([C@@H](O)CN3CCC(NC(=O)c4ccc(Cl)c(OC)c4)CC3)c2c1`, the Inhibition in the test with Plasmodium falciparum [1] came to 87%; in the test with Plasmodium falciparum [2], 28%; with HepG2 it was 26%.

On to `Clc1ccc(C=NN=c2cc[nH]c3ccccc23)cc1`, for which the Inhibition in the test with Plasmodium falciparum [1] was determined as 100%; with Plasmodium falciparum [2] it was 97%; in the test with HepG2, 5%.

`COc1ccc2nccc([C@@H](O)CN3CCC(NCCOc4ccccc4[N+](=O)[O-])CC3)c2c1.O=C(O)C(=O)O`: the Inhibition stood at 100% in the test with Plasmodium falciparum [1], 98% in the test on Plasmodium falciparum [2] and 4% with HepG2.

Take `CC(c1cccc(S(=O)(=O)NCc2cccc(C(F)(F)F)c2)c1)N1CCC(N2CCCCC2)CC1` (centres undefined): the Inhibition is 99% in the test with Plasmodium falciparum [1], 35% with Plasmodium falciparum [2] and 37% with HepG2.

With `CN1CCCC(CN2CCN(Cc3cccc(-c4cccc(-c5nc6ccccc6[nH]5)c4)c3)CC2)C1.O=C(O)C(F)(F)F` (centres undefined), the Inhibition stood at 100% with Plasmodium falciparum [1], 99% in the test with Plasmodium falciparum [2] and 45% in the test on HepG2.

On to `COc1cc(C(C)C)nc2ccc(NC(=O)c3ccc(C(=O)Nc4ccc5nc(C(C)C)cc(OC)c5c4)cc3)cc12`, for which the Inhibition in the test with Plasmodium falciparum [1] came out at 95%; with Plasmodium falciparum [2] it was 72%; with HepG2 it was 39%.

For `COc1ccc(-c2c3c(=O)n(C)c(=O)n(C)c3c3nnc4ccccc4n23)cc1`, the values for the Inhibition with Plasmodium falciparum [1], in the test on Plasmodium falciparum [2] and with HepG2 were 96%, 86% and 0%, respectively.

`COc1ccc(NC(=O)[C@H](Cc2ccccc2)Nc2cc(C)nc(NCC3CCCCC3)n2)cc1.O=C(O)C(F)(F)F`: the Inhibition in the test on Plasmodium falciparum [1] worked out at 100%; with Plasmodium falciparum [2], 83%; in the test on HepG2 it was 9%.

For `Nc1nc(N)c2c(ccc3c2ccn3CCCC(F)(F)F)n1`, the Inhibition came out at 97% with Plasmodium falciparum [1], 34% with Plasmodium falciparum [2] and 66% in the test on HepG2.

`CCCCCCCCc1c(C)nc(C)c(I)c1O`: the Inhibition with Plasmodium falciparum [1] came to 91%; in the test with Plasmodium falciparum [2], 77%; with HepG2 it was 5%.

As to `O=C(Nc1ccc(CN2CCOCC2)cc1)c1ccc(-c2ccc(Br)cc2)o1`, the Inhibition came out at 92% with Plasmodium falciparum [1], 0% in the test on Plasmodium falciparum [2] and 3% in the test with HepG2.

With `COc1ccc2c(Nc3ccc(N4CCN(C)CC4)cc3)cc(C)nc2c1`, the results for the Inhibition with Plasmodium falciparum [1], in the test with Plasmodium falciparum [2] and with HepG2 were 100%, 9% and 23%, respectively.

For `CN(CCc1ccccn1)Cc1ccc(-c2ccc(-c3nc4ccccc4[nH]3)s2)cc1`, the results for the Inhibition in the test with Plasmodium falciparum [1], in the test with Plasmodium falciparum [2] and in the test on HepG2 were 100%, 48% and 29%, respectively.

`Cl.N=c1n(CCN2CCCC2)c2ccccc2n1CC(O)c1ccc(Cl)c(Cl)c1` (centres undefined): the Inhibition with Plasmodium falciparum [1] worked out at 100%; in the test with Plasmodium falciparum [2], 6%; with HepG2, 36%.

`O=C(Nc1ccc(OC(F)(F)F)cc1)NC1CCN(c2ccnc3ccccc23)CC1.O=C(O)C(F)(F)F`: the values for the Inhibition with Plasmodium falciparum [1], with Plasmodium falciparum [2] and in the test on HepG2 were 100%, 40% and 40%, respectively.

On to `CCOc1ccc2ccccc2c1C(=O)Nc1cc(C)nn1-c1nc(C)cc(=O)[nH]1`, for which the Inhibition was 93% in the test on Plasmodium falciparum [1], 86% with Plasmodium falciparum [2] and 28% in the test on HepG2.

Consider `Nc1ncc(Cc2ccc3c(ccc4ccccc43)c2)c(N)n1`, for which the Inhibition is 97% with Plasmodium falciparum [1], 3% in the test with Plasmodium falciparum [2] and 9% in the test with HepG2.

With `Cc1cc(N[C@@H](Cc2ccccc2)C(=O)Nc2ccccc2)nc(NCCc2ccccn2)n1.O=C(O)C(F)(F)F`, the Inhibition in the test on Plasmodium falciparum [1] turned out to be 97%; in the test with Plasmodium falciparum [2], 50%; with HepG2 it was 0%.

`CN(C(=O)C(C)(C)Oc1ccc(Cl)cc1)C1CCN(CCCCCNC(=O)/C=C/c2ccc(Cl)c(Cl)c2)CC1`: the values for the Inhibition in the test with Plasmodium falciparum [1], with Plasmodium falciparum [2] and in the test with HepG2 were 96%, 26% and 86%, respectively.

In the case of `CC1CCCN1Cc1ccc(-c2ccc3c(=O)cc(CCc4cccc(F)c4F)n(CC(=O)N(C)Cc4ccc(-c5ccc(C(F)(F)F)cc5)cc4)c3n2)cc1.O=C(O)C(O)C(O)C(=O)O` (centres undefined), the Inhibition in the test with Plasmodium falciparum [1] was found to be 100%; in the test with Plasmodium falciparum [2] it was 91%; in the test on HepG2, 0%.

On to `CCCN(CCC)C(C)CCC(C)Nc1c2ccc(Cl)cc2nc2ccc(OC)cc12.Cl` (centres undefined), for which the Inhibition is 100% in the test on Plasmodium falciparum [1], 99% in the test with Plasmodium falciparum [2] and 41% with HepG2.

With `CC(=O)N1N=C(c2ccc(F)cc2)Sc2c1nc(C1CCCCC1)n2C(C)=O`, the Inhibition was determined as 92% in the test on Plasmodium falciparum [1], 9% in the test on Plasmodium falciparum [2] and 4% in the test on HepG2.

In the case of `O=C(Nc1cc(Cl)ccc1O)c1cnn2c(C(F)(F)F)cc(-c3cccs3)nc12`, the figures for the Inhibition in the test with Plasmodium falciparum [1], in the test on Plasmodium falciparum [2] and in the test on HepG2 were 100%, 74% and 8%, respectively.

For the compound `COc1ccc(-c2cccc(NC(=O)c3cccc(C#N)c3)c2)cc1CN(C)CCO.O=C(O)C(F)(F)F`, the Inhibition in the test with Plasmodium falciparum [1] was 96%; in the test with Plasmodium falciparum [2] it was 30%; in the test on HepG2 it was 28%.

Regarding `Cc1cnc(C(=O)Nc2cccc(-c3cccc(-c4nc5cccc(C)c5[nH]4)c3)c2)cn1`, the Inhibition amounted to 99% with Plasmodium falciparum [1], 45% in the test on Plasmodium falciparum [2] and 15% in the test on HepG2.

With `O=C(/C=C/C=C/c1ccc(Cl)c(Cl)c1)NCCCCCN1CCCC2CCCCC21` (centres undefined), the Inhibition is listed as 91% in the test with Plasmodium falciparum [1], 48% in the test on Plasmodium falciparum [2] and 41% with HepG2.

With `N#Cc1ccc(N2CCN(Cc3cccc(-c4ccc(-c5nc6cc(C(F)(F)F)ccc6[nH]5)cc4)c3)CC2)nc1.O=C(O)C(F)(F)F`, the values for the Inhibition in the test on Plasmodium falciparum [1], with Plasmodium falciparum [2] and in the test on HepG2 were 100%, 81% and 39%, respectively.

As for `O=c1cc(NCCCNCc2cc(Cl)c(Cl)cc2Cl)[nH]c2ccccc12`, the Inhibition amounted to 93% in the test on Plasmodium falciparum [1], 20% in the test with Plasmodium falciparum [2] and 7% in the test with HepG2.
